Source: the supplement of paper PMC7411640
Structures can show the parent of a compound that is named as a salt.

System: MDA-MB-468
Experiment: phospho-S6 immunofluorescence (DAPI-normalised), per-plate z-score; higher = higher phospho-S6 signal (less pathway suppression)
Details: 24 h
Procedure: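 GPCR-targeted compound library (MedChemExpress HY-L006) tested on MDA-MB-468 PTEN-null TNBC cells in 384-well plates at 0.1, 1 or 10 uM, combined with vehicle, GDC0941 450 nM or lapatinib 1 uM, for 24 h. Phospho-S6 (S240/244) immunofluorescence normalised to DAPI and expressed as a per-plate z-score; values are the mean of biological triplicates.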

CN1C[C@H](C(=O)N[C@]2(C)O[C@@]3(O)[C@@H]4CCCN4C(=O)[C@H](Cc4ccccc4)N3C2=O)C[C@@H]2c3cccc4[nH]cc(c34)C[C@H]21 [Dihydroergotamine (mesylate)] (compound 10 µM)
phospho-S6 immunofluorescence (z-score) (co-treatment: GDC0941 450 nM): 1.05 | phospho-S6 immunofluorescence (z-score) (co-treatment: lapatinib 1 uM): 0 | phospho-S6 immunofluorescence (z-score) (co-treatment: vehicle): 0.86

C=CCN1C[C@H](C(=O)N(CCCN(C)C)C(=O)NCC)C[C@@H]2c3cccc4[nH]cc(c34)C[C@H]21 [Cabergoline] (compound 10 µM)
phospho-S6 immunofluorescence (z-score) (co-treatment: GDC0941 450 nM): 0.82 | phospho-S6 immunofluorescence (z-score) (co-treatment: lapatinib 1 uM): -0.33 | phospho-S6 immunofluorescence (z-score) (co-treatment: vehicle): -0.33

C[C@H]1CNCCc2ccc(Cl)cc21 [Lorcaserin (Hydrochloride)] (compound 10 µM)
phospho-S6 immunofluorescence (z-score) (co-treatment: GDC0941 450 nM): -1 | phospho-S6 immunofluorescence (z-score) (co-treatment: lapatinib 1 uM): -0.25 | phospho-S6 immunofluorescence (z-score) (co-treatment: vehicle): -0.95

NCCc1cc(O)c(O)cc1O [Oxidopamine (hydrobromide)] (compound 10 µM)
phospho-S6 immunofluorescence (z-score) (co-treatment: GDC0941 450 nM): 0.33 | phospho-S6 immunofluorescence (z-score) (co-treatment: lapatinib 1 uM): 2.77 | phospho-S6 immunofluorescence (z-score) (co-treatment: vehicle): 2.94

N#Cc1c(Oc2cccc(OS(=O)(=O)CCCC(F)(F)F)c2)cccc1C(F)(F)F (compound 10 µM)
phospho-S6 immunofluorescence (z-score) (co-treatment: GDC0941 450 nM): -3.05 | phospho-S6 immunofluorescence (z-score) (co-treatment: lapatinib 1 uM): -2.85 | phospho-S6 immunofluorescence (z-score) (co-treatment: vehicle): -5.42

Cc1ncc(CN2CC=C(c3ccccc3)CC2)c(N)n1 [Ro 10-5824 (dihydrochloride)] (compound 10 µM)
phospho-S6 immunofluorescence (z-score) (co-treatment: GDC0941 450 nM): -1.36 | phospho-S6 immunofluorescence (z-score) (co-treatment: lapatinib 1 uM): -1.65 | phospho-S6 immunofluorescence (z-score) (co-treatment: vehicle): 0.42

CO[C@]12C[C@@H](COC(=O)c3cncc(Br)c3)CN(C)[C@@H]1Cc1cn(C)c3cccc2c13 [Nicergoline] (compound 10 µM)
phospho-S6 immunofluorescence (z-score) (co-treatment: GDC0941 450 nM): 0.57 | phospho-S6 immunofluorescence (z-score) (co-treatment: lapatinib 1 uM): -0.56 | phospho-S6 immunofluorescence (z-score) (co-treatment: vehicle): -0.38

O=C(O[C@H]1C[N+]2(CCCOc3ccccc3)CCC1CC2)C(O)(c1cccs1)c1cccs1 [Aclidinium (Bromide)] (compound 10 µM)
phospho-S6 immunofluorescence (z-score) (co-treatment: GDC0941 450 nM): 0.75 | phospho-S6 immunofluorescence (z-score) (co-treatment: lapatinib 1 uM): 1.09 | phospho-S6 immunofluorescence (z-score) (co-treatment: vehicle): -0.87

CCC(COC(=O)c1cc(OC)c(OC)c(OC)c1)(c1ccccc1)N(C)C (centres undefined) [Trimebutine (maleate)] (compound 10 µM)
phospho-S6 immunofluorescence (z-score) (co-treatment: GDC0941 450 nM): 1.12 | phospho-S6 immunofluorescence (z-score) (co-treatment: lapatinib 1 uM): 1.5 | phospho-S6 immunofluorescence (z-score) (co-treatment: vehicle): 0.51

Cc1ccc2c(c1)[C@]13CCCC[C@@H]1[C@H](C2)N(C)CC3 [Dimemorfan (phosphate)] (compound 10 µM)
phospho-S6 immunofluorescence (z-score) (co-treatment: GDC0941 450 nM): 0.3 | phospho-S6 immunofluorescence (z-score) (co-treatment: lapatinib 1 uM): 0.09 | phospho-S6 immunofluorescence (z-score) (co-treatment: vehicle): 0.76

CC[N+](C)(CC)CCOC(=O)C(O)(c1ccccc1)c1ccccc1 [Methylbenactyzium Bromide] (compound 10 µM)
phospho-S6 immunofluorescence (z-score) (co-treatment: GDC0941 450 nM): -0.26 | phospho-S6 immunofluorescence (z-score) (co-treatment: lapatinib 1 uM): -0.59 | phospho-S6 immunofluorescence (z-score) (co-treatment: vehicle): -0.57

CN1[C@@H]2CC[C@H]1C[C@@H](OC(=O)C(CO)c1ccccc1)C2 (some centres undefined) [Atropine (sulfate monohydrate)] (compound 10 µM)
phospho-S6 immunofluorescence (z-score) (co-treatment: GDC0941 450 nM): -1.09 | phospho-S6 immunofluorescence (z-score) (co-treatment: lapatinib 1 uM): -0.18 | phospho-S6 immunofluorescence (z-score) (co-treatment: vehicle): -0.82

O=C(O[C@H]1C[C@H]2CC[C@@H](C1)[N+]21CCCC1)C(O)(c1ccccc1)c1ccccc1 [Trospium (chloride)] (compound 10 µM)
phospho-S6 immunofluorescence (z-score) (co-treatment: GDC0941 450 nM): -0.76 | phospho-S6 immunofluorescence (z-score) (co-treatment: lapatinib 1 uM): 0.26 | phospho-S6 immunofluorescence (z-score) (co-treatment: vehicle): -1.07
